In assay [1] the target is Paired box protein Pax-6 (Homo sapiens) (UniProt P26367). Description: ATG_Pax6_CIS: Attagene CIS-FACTORIAL HepG2 Assay for human Paired Box 6 (PAX6) (AID 2282956). As to conditions: HepG2 CIS-FACTORIAL PAX6 reporter transcription, RNA readout; actives raise or lower the signal. The gist of the method:
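Multiplexed cis-reporter HepG2 system; 24 h treatment; reporter mRNA read by RT-PCR/CE fluorescence; bidirectional fit vs DMSO.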

Assay [2] can be described thus: ATG_PXRE_CIS: Attagene CIS-FACTORIAL HepG2 Assay for human Pregnane X Receptor Element (PXRE) (AID 2282957). Particulars: HepG2 Attagene CIS-FACTORIAL PXRE reporter, mRNA; actives raise or lower the signal. The procedure, abridged:
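Transfect HepG2 with MRTUs (cis promoter elements); dose chemical, incubate 24 h; isolate RNA, RT with oligo(dT), PCR, 6-FAM label, HpaI cut, CE. Gain/loss fit vs DMSO.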

The nature of assay [3]: ATG_Sox_CIS: Attagene CIS-FACTORIAL HepG2 Assay for human SRY-box transcription factor (SOX) (AID 2282960). As to conditions: HepG2 Attagene cis-factorial SOX reporter, mRNA; actives raise or lower the signal. The gist of the method:
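Transient MRTU transfection of HepG2; 24 h compound incubation; TriZol RNA, oligo(dT) RT, PCR, 6-FAM primer extension, HpaI cut, CE. Bidirectional fit, DMSO = baseline.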

Assay [4] has as its target Transcription factor Sp1 (Homo sapiens) (UniProt P08047). As to the kind of experiment: ATG_Sp1_CIS: Attagene CIS-FACTORIAL HepG2 Assay for human Specificity Protein 1 (Sp1) (AID 2282961). Particulars: HepG2 Sp1 cis-reporter transcription, actives raise or lower the signal. The gist of the method: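 Endogenous Sp1 activity was gauged in human liver HepG2 cells bearing transfected reporter units under a cis-regulating promoter. After 24 h dosing, reporter mRNA was quantified by RT-PCR with capillary electrophoresis, and activity fitted bidirectionally versus DMSO.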

Assay [5] can be described thus: ATG_SREBP_CIS: Attagene CIS-FACTORIAL HepG2 Assay for human Sterol Regulatory Element Binding (SREBP) (AID 2282962). Particulars: HepG2 Attagene cis-factorial SREBP reporter, mRNA; actives raise or lower the signal. The gist of the method:
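mRNA induction of transfected cis-promoter reporters in HepG2 cells, 24 h post-dose. Detection: RT-PCR with 6-FAM-labelled products, HpaI digest, capillary electrophoresis. DMSO served as negative control and baseline.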

The target in assay [6] is Signal transducer and activator of transcription 3 (Homo sapiens) (UniProt P40763). As to the kind of experiment: ATG_STAT3_CIS: Attagene CIS-FACTORIAL HepG2 Assay for human Signal Transducer and Activator of Transcription 3 (STAT3) (AID 2282963). Particulars: HepG2, Attagene cis-factorial STAT3 reporter transcription; actives raise or lower the signal. The gist of the method: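 HepG2 cells transiently transfected with cis-element-driven multiple reporter transcription units; after 24 h chemical exposure, reporter mRNA measured by RT-PCR, 6-FAM primer-extension labelling, HpaI digestion and capillary electrophoresis. Bidirectional fitting versus DMSO baseline.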

A short description of assay [7]: ATG_TCF_b_cat_CIS: Attagene CIS-FACTORIAL HepG2 Assay for human T-Cell-Factor with beta-catenin (TCF/b-cat) (AID 2282965). As to conditions: HepG2 TCF/beta-catenin cis-reporter transcription, actives raise or lower the signal. The gist of the method:
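Using capillary electrophoresis as the read-out, labelled reporter cDNA fragments from transiently transfected HepG2 were sized and quantified. Exposure lasted 24 hours; activity in either direction was referenced to DMSO.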

A short description of assay [8]: ATG_TAL_CIS: Attagene CIS-FACTORIAL HepG2 Assay for human TAL Basal Promoter (AID 2282966).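 Also: background control endpoint measuring basal TAL promoter reporter mRNA not a specific factor.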 As to conditions: HepG2 Attagene cis-factorial TAL promoter reporter; actives raise or lower the signal. The procedure, abridged:
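Fluorescence of labelled reporter cDNA fragments, resolved by capillary electrophoresis, gave the readout. Human HepG2 liver cells carried transiently transfected cis-element reporter units and were treated for 24 hours; activity was fitted bidirectionally against DMSO.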

The nature of assay [9]: ATG_TGFb_CIS: Attagene CIS-FACTORIAL HepG2 Assay for human Transforming Growth Factor (TGF) (AID 2282967). Particulars: HepG2 Attagene CIS TGFb reporter, mRNA transcription; actives raise or lower the signal. The gist of the method:
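Endogenous TGFB1-linked transcription factor activity read as reporter mRNA via RT-PCR and capillary electrophoresis, 24 h after dosing transiently transfected HepG2 cells. Gain or loss of signal fitted relative to DMSO.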

Assay [10] in a line: ATG_VDRE_CIS: Attagene CIS-FACTORIAL HepG2 Assay for human Vitamin D Receptor Element (VDRE) (AID 2282968). Particulars: HepG2 VDRE cis-reporter transcription, actives raise or lower the signal. The procedure, abridged:
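HepG2 cells transiently transfected with cis-element reporter units, dosed 24 h; reporter mRNA measured by RT-PCR, 6-FAM labeling, HpaI digestion and capillary electrophoresis. Activity fitted bidirectionally against DMSO baseline.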

For assay [11], the target named is Estrogen receptor (Homo sapiens) (UniProt P03372). As to the kind of experiment: ATG_ERa_TRANS: Attagene TRANS-FACTORIAL HepG2 Assay for human Estrogen Receptor alpha (ERa) (AID 2282970; active = hit-call score of the fitted dose curve at least 0.9, where 1 is the maximum). As to conditions: HepG2 Attagene TRANS ERa GAL4 reporter, mRNA. The procedure, abridged: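 Human liver HepG2, transient transfection of multiple GAL4-UAS reporter units; TRANS format (exogenous NR-Gal4 chimera). 24 h dosing. Readout: reporter mRNA, RT-PCR, 6-FAM primer extension, HpaI digest, capillary electrophoresis. Positive direction vs DMSO.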

Assay [12] concerns the target X-box-binding protein 1 (Homo sapiens) (UniProt P17861). Description: ATG_Xbp1_CIS: Attagene CIS-FACTORIAL HepG2 Assay for human X-box Binding Protein 1 (XBP1) (AID 2282972). Particulars: HepG2 XBP1 cis-element reporter, Attagene multiplex; actives raise or lower the signal. The procedure, abridged:
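Fluorescence-labelled cDNA fragments from reporter transcripts, separated by capillary electrophoresis, give the signal. Source: HepG2 cells transfected with promoter-driven reporter units, harvested 24 h post-dose. DMSO served as reference for bidirectional curve fitting.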

Assay [13] is described as follows: ATG_M_19_TRANS: Attagene TRANS-FACTORIAL HepG2 Assay for M19 Transcription Factor (Internal Marker) (AID 2282974; active = hit-call score of the fitted dose curve at least 0.9, where 1 is the maximum). Particulars: HepG2 Attagene TRANS-FACTORIAL M19 internal marker reporter. The procedure, abridged:
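Cells: human HepG2, transiently transfected with multiplexed reporter transcription units. Exposure: 24 h. Detection: RT-PCR of reporter mRNA with capillary electrophoresis. Analysis: gain-of-signal vs DMSO.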

Assay [14] can be described thus: ATG_GAL4_TRANS: Attagene TRANS-FACTORIAL HepG2 Assay for GAL4 (Internal Marker) (AID 2282976; active = hit-call score of the fitted dose curve at least 0.9, where 1 is the maximum). As to conditions: HepG2 Attagene TRANS GAL4 internal marker reporter. The procedure, abridged: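 First, HepG2 cells were transfected with reporter units under GAL4-UAS control. Next, they were treated with chemical for 24 h. Finally, RNA was reverse-transcribed, PCR-amplified, FAM-labelled and resolved by capillary electrophoresis, with induction scored against DMSO.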

Assay [15] is described as follows: ATG_RORE_CIS: Attagene CIS-FACTORIAL HepG2 Assay for human RAR-related Orphan Receptor Element (RORE) (AID 2282959). Particulars: HepG2 Attagene cis-factorial RORE reporter, mRNA; actives raise or lower the signal. The gist of the method:
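Cells were HepG2 carrying transfected cis-regulated reporter constructs, dosed for 24 hours. Total RNA was reverse-transcribed and reporter cDNA amplified, fluorescently labeled and sized by capillary electrophoresis. Activity was fitted bidirectionally relative to DMSO.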

Assay [16] is described as follows: ATG_TA_CIS: Attagene CIS-FACTORIAL HepG2 Assay for human TA Basal Promoter (AID 2282964). As to conditions: HepG2 Attagene CIS-factorial TA basal promoter reporter; actives raise or lower the signal. The gist of the method:
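Background-control readout: TA basal promoter reporter mRNA, fitted in both directions relative to DMSO. Measured by RT-PCR and capillary electrophoresis 24 hours after treating HepG2 human liver cells transiently carrying multiplexed cis-regulated reporter constructs.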

In assay [17] the target is Nuclear receptor subfamily 1 group I member 3 (Homo sapiens) (UniProt Q14994). As to the kind of experiment: ATG_CAR_TRANS: Attagene TRANS-FACTORIAL HepG2 Assay for human Constitutive Androstane Receptor (CAR) (AID 2282969; active = hit-call score of the fitted dose curve at least 0.9, where 1 is the maximum;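 also: activators raise reporter mRNA above DMSO so AC50 marks induction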). As to conditions: HepG2 Attagene TRANS-FACTORIAL CAR reporter. The procedure, abridged:
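HepG2 cells transiently transfected with multiplexed GAL4-UAS reporter units expressing chimeric NR-Gal4 proteins; compound exposure 24 h. Reporter mRNA measured by RT-PCR, 6-FAM labelling, HpaI digestion and capillary electrophoresis; gain-of-signal fitted against DMSO baseline.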

Assay [18] addresses Steroid hormone receptor ERR1 (Homo sapiens) (UniProt P11474). As to the kind of experiment: ATG_ERRa_TRANS: Attagene TRANS-FACTORIAL HepG2 Assay for human Estrogen-Related Receptor alpha (ERRa) (AID 2282971; active = hit-call score of the fitted dose curve at least 0.9, where 1 is the maximum). Particulars: HepG2 Attagene TRANS reporter, ERRa transactivation. The gist of the method: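 Reporter transcript induction was quantified by RT-PCR and capillary electrophoresis of FAM-labelled, HpaI-cut products after 24 h treatment of HepG2 cells carrying transiently transfected GAL4-UAS reporter units and an exogenous ERRa-Gal4 fusion; activity scored as increase over DMSO.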

The target in assay [19] is Estrogen-related receptor gamma (Homo sapiens) (UniProt P62508). As to the kind of experiment: ATG_ERRg_TRANS: Attagene TRANS-FACTORIAL HepG2 Assay for human Estrogen-Related Receptor gamma (ERRg) (AID 2282977; active = hit-call score of the fitted dose curve at least 0.9, where 1 is the maximum;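 also: hits increase reporter signal over DMSO so potencies reflect activators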). Particulars: HepG2 Attagene TRANS reporter, ERRg transactivation. The procedure, abridged: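 Transient HepG2 transfectants, 24 h compound exposure, GAL4-UAS reporter mRNA by RT-PCR/6-FAM labelling/capillary electrophoresis; positive direction vs DMSO.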

Records with an inconclusive call do not appear. The source made the active and inactive calls. The calls were made as follows, unless noted: active = hit-call score of the fitted dose curve at least 0.9, where 1 is the maximum; inactive = score below 0.9.

Sequence of Paired box protein Pax-6 (Homo sapiens) (P26367 whole entry, looked up): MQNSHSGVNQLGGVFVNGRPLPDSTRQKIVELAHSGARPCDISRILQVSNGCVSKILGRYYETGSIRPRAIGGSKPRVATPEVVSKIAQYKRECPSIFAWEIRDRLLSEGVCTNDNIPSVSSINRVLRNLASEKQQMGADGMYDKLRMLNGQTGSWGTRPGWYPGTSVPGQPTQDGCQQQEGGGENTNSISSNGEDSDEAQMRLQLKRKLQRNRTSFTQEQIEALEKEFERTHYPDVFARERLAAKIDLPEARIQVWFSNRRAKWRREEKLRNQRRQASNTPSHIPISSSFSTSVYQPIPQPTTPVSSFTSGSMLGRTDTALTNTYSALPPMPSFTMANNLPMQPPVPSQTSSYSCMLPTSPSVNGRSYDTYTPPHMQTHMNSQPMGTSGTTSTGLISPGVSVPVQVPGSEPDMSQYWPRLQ
Sequence of Estrogen receptor (Homo sapiens) (P03372 whole entry, looked up, the tested form may be a part): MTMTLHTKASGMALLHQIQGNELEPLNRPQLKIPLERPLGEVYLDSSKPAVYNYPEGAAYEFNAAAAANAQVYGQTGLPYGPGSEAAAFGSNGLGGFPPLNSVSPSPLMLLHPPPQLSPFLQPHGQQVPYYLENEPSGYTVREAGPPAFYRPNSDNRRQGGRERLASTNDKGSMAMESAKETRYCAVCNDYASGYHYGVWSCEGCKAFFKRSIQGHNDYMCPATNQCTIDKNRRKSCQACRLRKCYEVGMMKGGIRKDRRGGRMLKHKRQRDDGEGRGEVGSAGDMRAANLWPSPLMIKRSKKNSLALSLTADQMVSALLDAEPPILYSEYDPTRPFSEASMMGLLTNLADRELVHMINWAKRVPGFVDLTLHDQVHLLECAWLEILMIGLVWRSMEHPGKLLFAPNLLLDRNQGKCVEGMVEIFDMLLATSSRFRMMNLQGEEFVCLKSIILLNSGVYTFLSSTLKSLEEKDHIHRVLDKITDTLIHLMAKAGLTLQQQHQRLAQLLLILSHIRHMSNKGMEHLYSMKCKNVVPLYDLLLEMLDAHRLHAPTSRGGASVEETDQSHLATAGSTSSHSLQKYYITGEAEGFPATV
Sequence of X-box-binding protein 1 (Homo sapiens) (P17861 whole entry, looked up, the tested form may be a part): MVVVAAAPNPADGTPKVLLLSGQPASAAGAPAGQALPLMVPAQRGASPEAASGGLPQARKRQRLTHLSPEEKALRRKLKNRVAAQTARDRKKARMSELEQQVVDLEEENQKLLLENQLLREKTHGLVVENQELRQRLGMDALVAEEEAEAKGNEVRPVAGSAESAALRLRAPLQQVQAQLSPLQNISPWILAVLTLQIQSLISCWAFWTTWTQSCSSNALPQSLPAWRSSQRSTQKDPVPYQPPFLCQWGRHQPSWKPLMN
Sequence of Transcription factor Sp1 (Homo sapiens) (P08047 whole entry, looked up): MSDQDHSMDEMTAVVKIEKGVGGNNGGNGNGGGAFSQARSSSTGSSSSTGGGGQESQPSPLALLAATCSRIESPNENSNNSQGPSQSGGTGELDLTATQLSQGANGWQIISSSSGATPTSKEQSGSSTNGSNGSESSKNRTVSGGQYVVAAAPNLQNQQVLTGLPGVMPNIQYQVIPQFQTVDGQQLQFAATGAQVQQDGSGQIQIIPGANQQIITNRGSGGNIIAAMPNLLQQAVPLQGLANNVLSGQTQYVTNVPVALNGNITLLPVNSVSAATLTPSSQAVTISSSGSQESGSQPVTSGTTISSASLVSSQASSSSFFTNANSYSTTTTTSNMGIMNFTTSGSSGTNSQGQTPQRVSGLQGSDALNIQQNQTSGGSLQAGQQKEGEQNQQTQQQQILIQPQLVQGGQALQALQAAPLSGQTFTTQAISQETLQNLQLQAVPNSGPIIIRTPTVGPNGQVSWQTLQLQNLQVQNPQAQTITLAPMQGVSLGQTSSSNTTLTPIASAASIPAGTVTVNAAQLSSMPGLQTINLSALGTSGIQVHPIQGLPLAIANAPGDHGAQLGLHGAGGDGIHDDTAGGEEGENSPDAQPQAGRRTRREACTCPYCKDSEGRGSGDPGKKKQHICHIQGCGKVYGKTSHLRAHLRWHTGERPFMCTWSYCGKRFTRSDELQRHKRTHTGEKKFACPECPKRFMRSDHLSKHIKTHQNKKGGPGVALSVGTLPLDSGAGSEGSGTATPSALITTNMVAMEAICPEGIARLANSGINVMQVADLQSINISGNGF
Sequence of Signal transducer and activator of transcription 3 (Homo sapiens) (P40763 whole entry, looked up): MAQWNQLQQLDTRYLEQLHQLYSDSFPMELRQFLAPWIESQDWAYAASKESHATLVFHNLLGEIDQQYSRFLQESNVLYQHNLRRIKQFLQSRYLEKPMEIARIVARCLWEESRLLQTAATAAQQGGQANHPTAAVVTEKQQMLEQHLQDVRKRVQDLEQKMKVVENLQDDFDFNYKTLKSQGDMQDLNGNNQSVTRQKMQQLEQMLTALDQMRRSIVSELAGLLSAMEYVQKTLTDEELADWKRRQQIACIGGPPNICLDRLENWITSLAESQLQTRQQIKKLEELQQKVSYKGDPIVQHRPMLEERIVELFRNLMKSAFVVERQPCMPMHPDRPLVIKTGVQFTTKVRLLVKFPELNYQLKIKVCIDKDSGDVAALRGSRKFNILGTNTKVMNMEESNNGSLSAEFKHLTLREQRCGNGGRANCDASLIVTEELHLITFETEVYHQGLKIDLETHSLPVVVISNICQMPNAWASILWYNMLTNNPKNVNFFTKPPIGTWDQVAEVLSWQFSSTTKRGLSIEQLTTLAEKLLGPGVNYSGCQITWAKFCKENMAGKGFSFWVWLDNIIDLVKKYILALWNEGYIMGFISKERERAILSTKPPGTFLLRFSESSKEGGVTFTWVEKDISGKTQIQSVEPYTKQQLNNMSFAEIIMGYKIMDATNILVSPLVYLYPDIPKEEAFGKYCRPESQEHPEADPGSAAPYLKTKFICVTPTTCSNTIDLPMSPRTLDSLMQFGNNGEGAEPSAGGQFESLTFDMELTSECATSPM
Sequence of Nuclear receptor subfamily 1 group I member 3 (Homo sapiens) (Q14994 whole entry, looked up, the tested form may be a part): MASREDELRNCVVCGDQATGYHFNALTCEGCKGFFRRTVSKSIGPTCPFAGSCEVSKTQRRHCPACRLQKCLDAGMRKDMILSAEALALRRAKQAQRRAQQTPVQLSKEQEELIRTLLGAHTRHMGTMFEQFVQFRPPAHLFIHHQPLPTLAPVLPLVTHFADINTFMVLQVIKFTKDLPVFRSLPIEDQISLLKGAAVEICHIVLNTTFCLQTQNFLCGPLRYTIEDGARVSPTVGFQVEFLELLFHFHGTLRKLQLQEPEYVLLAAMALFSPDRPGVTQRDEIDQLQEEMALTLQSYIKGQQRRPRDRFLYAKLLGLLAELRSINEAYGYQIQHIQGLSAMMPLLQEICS
Sequence of Estrogen-related receptor gamma (Homo sapiens) (P62508 whole entry, looked up, the tested form may be a part): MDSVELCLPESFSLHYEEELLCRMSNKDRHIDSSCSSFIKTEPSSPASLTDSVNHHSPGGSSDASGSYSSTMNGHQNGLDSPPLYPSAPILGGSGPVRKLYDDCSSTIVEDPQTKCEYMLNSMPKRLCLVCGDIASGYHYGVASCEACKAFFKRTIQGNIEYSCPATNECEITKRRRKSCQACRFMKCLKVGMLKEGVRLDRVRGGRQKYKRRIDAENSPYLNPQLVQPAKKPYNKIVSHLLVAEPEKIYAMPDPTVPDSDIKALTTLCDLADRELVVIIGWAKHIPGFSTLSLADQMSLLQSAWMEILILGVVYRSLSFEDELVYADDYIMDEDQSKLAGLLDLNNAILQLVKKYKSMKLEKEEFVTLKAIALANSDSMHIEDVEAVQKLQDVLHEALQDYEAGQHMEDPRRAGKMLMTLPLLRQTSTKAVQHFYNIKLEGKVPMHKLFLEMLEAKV
Sequence of Steroid hormone receptor ERR1 (Homo sapiens) (P11474 whole entry, looked up, the tested form may be a part): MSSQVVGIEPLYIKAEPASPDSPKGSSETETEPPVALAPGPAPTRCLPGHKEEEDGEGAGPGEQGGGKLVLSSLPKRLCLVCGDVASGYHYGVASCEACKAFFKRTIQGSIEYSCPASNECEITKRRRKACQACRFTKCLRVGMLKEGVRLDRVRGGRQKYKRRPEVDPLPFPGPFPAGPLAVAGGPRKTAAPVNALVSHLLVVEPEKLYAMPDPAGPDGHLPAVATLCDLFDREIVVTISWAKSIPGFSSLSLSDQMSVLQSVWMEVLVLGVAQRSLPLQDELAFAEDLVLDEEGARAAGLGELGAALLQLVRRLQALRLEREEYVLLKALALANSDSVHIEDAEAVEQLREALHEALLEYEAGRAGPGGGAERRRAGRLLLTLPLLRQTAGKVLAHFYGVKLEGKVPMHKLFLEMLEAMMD

As for `OCCN(CCO)c1ccccc1`, the call in assay [1], in assay [2], in assay [3], in assay [4], in assay [5] and in assay [6] was inactive. Also, the molecule was called inactive in assay [7], in assay [8], in [9], in [10], in assay [11] and in assay [12]. Besides, the molecule was classed as inactive in assay [13] and in [14].
Take `CC(C)(C)C(=O)C=Cc1ccc(Cl)cc1`: the AC50 in [1] is 36.8 µM (active); in [2], 5.18 µM (active); in assay [3], 25.1 µM (active); in assay [4], 27.3 µM (active); in assay [16], 78.2 µM (active); in assay [8], 100 µM (active). Moreover, the AC50 in [10] is 26.3 µM (active); in [17], 24.8 µM (active); in [11] it was 26.1 µM (active); in [12] it was 66.4 µM (active). Also, the result in assay [15], in assay [5], in assay [9], in assay [18], in [13] and in assay [19] was inactive.
With `[Cl][In]([Cl])[Cl]`, the molecule was classed as inactive in [1], in assay [2], in assay [15], in [3], in assay [5] and in assay [16]. The outcome in assay [7], in assay [8], in assay [9], in assay [10], in [17] and in assay [11] was inactive. Further, the outcome in assay [18], in assay [12] and in assay [19] was inactive.
`CCN(CC)c1ccc(C(=O)c2ccccc2C(=O)O)c(O)c1`: the molecule was called inactive in assay [1], in assay [15], in assay [3], in assay [4], in assay [6] and in [16]. Moreover, the outcome in assay [8], in assay [9], in assay [11] and in assay [12] was inactive. In addition, the AC50 was 1.09 µM (active) in assay [2] and 1.7 µM (active) in assay [10].

Source of the values: PubChem BioAssay (EPA / NIEHS).
